Experimental data as given in PubChem BioAssay AID1159580 (chemical genetic matrix, 2015).
About 2,000 (36%) of roughly 5,500 compounds were called active. Roughly 18% stayed inconclusive and do not appear here. No stated cut-off is given here; in the data, active means normalized growth mostly below about 0.91 (no sharp cut-off); inconclusive means no clear call, values can overlap the other calls; inactive means mostly above about 0.92. The list shows a part of the results.

Assay: chemical genetic growth profiling, strain panel (AID 1159580);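 further: tested at 20 µM; growth read once vehicle control cultures reached saturation at 30 °C; 1 = growth at the plate median or of vehicle wells; lower values mean less growth of the strain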
Conditions: S. cerevisiae deletion strains, growth OD

Measured: normalized growth

COc1cc2c(cc1OC)-c1c(oc3cc(O)cc(O)c3c1=O)CO2
inactive: locus YAL021C, strain ccr4, active compounds read low 1.02 | locus YAL026C, strain drs2, active compounds read low 1.01 | locus YAL030W, strain snc1, active compounds read low 1.01 | locus YBL061C, strain skt5, active compounds read low 1.01 | locus YBR009C, strain hhf1, active compounds read low 1.02 | locus YBR023C, strain chs3, active compounds read low 1.02 | locus YBR171W, strain sec66, active compounds read low 1.03 | locus YBR231C, strain swc5, active compounds read low 1.02 | locus YBR279W, strain paf1, active compounds read low 1.02 | locus YCL011C, strain gbp2, active compounds read low 1.01 | locus YCL016C, strain dcc1, active compounds read low 1.02 | locus YCL061C, strain MRC1, active compounds read low 1.01 | locus YCL069W, strain vba3, active compounds read low 1.01 | locus YCR088W, strain abp1, active compounds read low 1.02 | locus YDL005C, strain med2, active compounds read low 1.04 | locus YDL040C, strain nat1, active compounds read low 1.01 | locus YDR001C, strain nth1, active compounds read low 1.01 | locus YDR069C, strain doa4, active compounds read low 1.02 | locus YDR137W, strain rgp1, active compounds read low 1 | locus YDR159W, strain sac3, active compounds read low 1.04 | locus YDR195W, strain ref2 1.04 | locus YDR297W, strain sur2, active compounds read low 1.02 | locus YDR334W, strain swr1, active compounds read low 1.01 | locus YDR335W, strain msn5, active compounds read low 1.03 | locus YDR392W, strain spt3, active compounds read low 1.01 | locus YEL003W, strain gim4, active compounds read low 1.02 | locus YEL037C, strain rad23, active compounds read low 1.01 | locus YEL061C, strain CIN8 (second series), active compounds read low 1.01 | locus YER015W, strain faa2, active compounds read low 1.02 | locus YER016W, strain bim1, active compounds read low 1.01 | locus YER111C, strain swi4, active compounds read low 1.03 | locus YER155C, strain BEM2 (second series), active compounds read low 1.03 | locus YFR010W, strain ubp6, active compounds read low 1.02 | locus YGL167C, strain pmr1, active compounds read low 1.02 | locus YGL173C, strain kem1, active compounds read low 1.03 | locus YGL227W, strain vid30, active compounds read low 1.03 | locus YGL240W, strain doc1, active compounds read low 1.02 | locus YGL253W, strain hxk2, active compounds read low 1.02 | locus YHR013C, strain ard1, active compounds read low 1.01 | locus YHR027C, strain rpn1, active compounds read low 1.03 | locus YHR030C, strain SLT2, active compounds read low 1.05 | locus YHR079C, strain IRE1, active compounds read low 1.04 | locus YHR142W, strain chs7, active compounds read low 1.01 | locus YJL092W, strain hpr5, active compounds read low 1.02 | locus YJL095W, strain BCK1 (second series), active compounds read low 1.01 | locus YJL095W, strain BCK1, active compounds read low 1.05 | locus YJL115W, strain asf1, active compounds read low 1.01 | locus YJL129C, strain trk1, active compounds read low 1.03 | locus YJL154C, strain vps35, active compounds read low 1.02 | locus YJL164C, strain tpk1, active compounds read low 0.995 | locus YJL166W, strain qcr8, active compounds read low 1.01 | locus YJL187C, strain SWE1, active compounds read low 1.02 | locus YJR066W, strain TOR1, active compounds read low 0.999 | locus YKL160W, strain elf1, active compounds read low 1.02 | locus YKR026C, strain gcn3, active compounds read low 1.02 | locus YKR091W, strain srl3, active compounds read low 1.02 | locus YLL001W, strain dnm1, active compounds read low 1.02 | locus YLL026W, active compounds read low 1.01 | locus YLL041C, strain sdh2, active compounds read low 0.973 | locus YLR027C, strain aat2, active compounds read low 1.01 | locus YLR113W, strain HOG1, active compounds read low 1.08 | locus YLR221C, strain rsa3, active compounds read low 1.02 | locus YLR258W, strain gsy2, active compounds read low 1.02 | locus YLR262C, strain YPT6 (second series), active compounds read low 1.01 | locus YLR320W, strain mms22, active compounds read low 1.03 | locus YLR342W, strain FKS1, active compounds read low 1.02 | locus YLR357W, strain rsc2, active compounds read low 1.01 | locus YLR370C, strain arc18, active compounds read low 1.02 | locus YLR384C, strain iki3, active compounds read low 1.03 | locus YML120C, strain ndi1, active compounds read low 1.01 | locus YMR058W, strain fet3, active compounds read low 1.02 | locus YMR125W, strain sto1, active compounds read low 1.02 | locus YMR129W, active compounds read low 1.02 | locus YMR205C, strain PFK2, active compounds read low 1.02 | locus YMR231W, strain pep5, active compounds read low 1.02 | locus YNL071W, strain lat1, active compounds read low 1.01 | locus YNL183C, strain NPR1, active compounds read low 0.988 | locus YNL209W, strain ssb2, active compounds read low 1.02 | locus YNL248C, strain rpa49, active compounds read low 1.02 | locus YNL322C, strain KRE1 (second series), active compounds read low 1.02 | locus YNR049C, strain mso1, active compounds read low 1.02 | locus YOR001W, strain rrp6, active compounds read low 1.04 | locus YOR070C, strain gyp1, active compounds read low 1.02 | locus YOR080W, strain dia2, active compounds read low 1.02 | locus YOR083W, strain WHI5, active compounds read low 1 | locus YOR106W, strain vam3, active compounds read low 1.05 | locus YOR231W, strain MKK1, active compounds read low 1.05 | locus YOR265W, strain rbl2, active compounds read low 1.01 | locus YOR270C, strain vph1, active compounds read low 1.02 | locus YOR290C, strain snf2, active compounds read low 1.02 | locus YPL051W, strain arl3, active compounds read low 1 | locus YPL078C, strain atp4, active compounds read low 1.02 | locus YPL106C, strain sse1, active compounds read low 1.02 | locus YPL240C, strain hsp82, active compounds read low 1.02 | locus YPL256C, strain CLN2, active compounds read low 1.05
